# RBX1-CUL1 inh = blocks human RBX1-Cullin-1 di-ubiquitin formation. AID 1347404. P62877+Q13616. in vitro K48 di-Ub FRET, acceptor:donor ratio, 45 min. hit rate 0.6% among 140,000. inhibition, % at 10 µM; in the data active means inhibition above about 25%
# Target sequence (P62877 whole entry, looked up): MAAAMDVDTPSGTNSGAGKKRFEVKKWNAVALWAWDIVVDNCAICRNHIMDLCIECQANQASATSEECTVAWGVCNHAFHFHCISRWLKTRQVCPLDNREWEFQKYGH
# Target sequence (Q13616 whole entry, looked up): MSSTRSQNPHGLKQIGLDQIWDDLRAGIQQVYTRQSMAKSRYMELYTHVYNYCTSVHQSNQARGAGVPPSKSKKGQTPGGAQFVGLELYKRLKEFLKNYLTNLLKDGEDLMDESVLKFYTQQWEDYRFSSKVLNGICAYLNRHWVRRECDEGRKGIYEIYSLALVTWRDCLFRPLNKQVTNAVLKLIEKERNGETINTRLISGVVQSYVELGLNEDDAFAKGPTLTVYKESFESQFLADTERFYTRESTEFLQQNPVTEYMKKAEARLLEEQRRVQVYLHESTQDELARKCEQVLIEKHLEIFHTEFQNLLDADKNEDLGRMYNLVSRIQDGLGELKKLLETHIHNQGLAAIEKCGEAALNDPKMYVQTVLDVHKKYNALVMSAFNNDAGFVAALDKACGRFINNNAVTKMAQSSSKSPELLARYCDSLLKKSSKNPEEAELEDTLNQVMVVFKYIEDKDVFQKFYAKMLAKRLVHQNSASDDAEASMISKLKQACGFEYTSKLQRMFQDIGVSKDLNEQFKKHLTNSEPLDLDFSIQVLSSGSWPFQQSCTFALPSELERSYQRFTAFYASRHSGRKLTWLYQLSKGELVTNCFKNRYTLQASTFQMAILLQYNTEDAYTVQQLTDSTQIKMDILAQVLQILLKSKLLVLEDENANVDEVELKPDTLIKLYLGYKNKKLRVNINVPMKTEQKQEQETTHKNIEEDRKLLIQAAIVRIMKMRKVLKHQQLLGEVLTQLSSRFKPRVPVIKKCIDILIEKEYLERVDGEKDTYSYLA
# A number is an active result; – = inactive. This is one part of a sample in which hits are shown more often than they occur.
SMILES,RBX1-CUL1 inh
Cc1ccc2nsnc2c1S(=O)(=O)Nc1ccccc1Br,–
CCCNC(=O)C/C(C)=N/NC(=O)C(=O)Nc1cc(C)ccc1OC,–
CC(C(=O)OCC(=O)c1ccc(-c2ccccc2)cc1)N1C(=O)c2c(Cl)c(Cl)c(Cl)c(Cl)c2C1=O (stereo unspecified),–
O=C(CN1C(=O)S/C(=C/c2ccc(O)c(Br)c2)C1=O)Nc1cccc2ccccc12,–
CC(=O)CC(CC(=O)Nc1ccccc1C)c1ccccc1 (stereo unspecified),–
CCOC(=O)c1ccc(-n2c(C)cc(/C=C3\SC(=Nc4ccc(Cl)cc4)NC3=O)c2C)cc1,–
Oc1ccc(NCc2ccccc2OCc2ccccc2Cl)cc1,–
O=C(O)CSc1nnc2c(n1)OC(c1ccc(Cl)cc1)Nc1ccccc1-2 (stereo unspecified),–
S=c1[nH]nc(-c2ccco2)n1-c1ccccc1,–
O=C1c2ccccc2C(=O)C(Cl)(Cl)C1(Cl)Cl,–
Cc1oc(-c2ccc(NC(=O)Cc3ccccc3)cc2)nc1CNC(=O)CCC(C)C,–
CC(/C=C1\SC(=S)N(c2cccc(C(=O)O)c2)C1=O)=C\c1ccccc1,66
CCOC(=O)c1cccc(NC(=O)Cc2cccs2)c1,–
CCN=C1CC=CC=C(C(=O)/C=C/c2ccc(Cl)cc2Cl)C1=O,–
O=C(O)COc1ccc(/C=C2\SC(=O)N(c3cccc(Cl)c3)C2=O)cc1,–
Cc1cc2c3c(c1)C1C=CCC1C(c1ccc(Br)cc1)N3CC1CC=CC21 (stereo unspecified),–
O=C1CCCN1CC1CCCN(c2nc3nonc3nc2NCc2cccs2)C1 (stereo unspecified),–
COc1ccccc1/C=C1/SC(=S)N(CCCCCC(=O)O)C1=O,–
O=C(c1ccc(F)cc1)N1N=C(c2ccccc2)CC1c1ccc2c(c1)OCO2 (stereo unspecified),–
Cc1ccc(/C=C2/C(=O)N(C)C(=S)N2C)cc1,–
CCOc1ccc(C(=O)C2C(=O)C(=O)N(CCc3ccccc3)C2c2ccc(C)cc2)cc1 (stereo unspecified),–
CC(=C/c1ccccc1)/C=C1\SC(=S)N(C(C(=O)O)c2ccccc2)C1=O (stereo unspecified),105
N=CC1Nc2ccccc2C1=O (stereo unspecified),31.1
COc1ccc(N2C(=O)CC(NNC(=O)c3ccccc3)C2=O)cc1 (stereo unspecified),–
CCN=C1CC=CC=C(C(=O)/C=C/c2ccc(Cl)cc2)C1=O,78.9
SMILES,RBX1-CUL1 inh
COc1ccc(OC)c2c(OC)c3ccccc3c(OC)c12,52
COc1cc(/C=C2\C(=O)NN(c3ccc(C)cc3)C2=O)cc(Br)c1O,–
CC(=O)n1c(=O)c2cc3ccccc3cc2c(=O)n1C(C)=O,–
COc1cccc(/C=C2\SC(=Nc3cccc(Cl)c3C)NC2=O)c1OCC(=O)O,–
CCS(=O)(=O)c1ncc(CN(C)C)n1CCc1ccccc1,–
Cc1nn(C)c(C)c1CCC(=O)NCc1nc(-c2ccc(NC(=O)Cc3ccccc3)cc2)oc1C,39.3
CCOC(=O)c1nnn2c3ccccc3c(=O)n(CC(=O)c3ccc(Cl)cc3)c12,–
COC(=O)C1C(=N)OC2=C(C(=O)CCC2)C1c1cccc(Br)c1 (stereo unspecified),106
CCOc1ccc(N=C2NC(=O)/C(=C/c3cc(Br)c(OC)c(OC)c3)S2)cc1,–
COc1ccc([N+](=O)[O-])cc1NC(=O)c1cccc(I)c1,–
COc1ccccc1CNc1c(F)c(F)c2nc3snc(C)c3cc2c1F,87
C=CCO/N=C(/C)C1C(=O)C(CC)=C(c2ccccc2)N(c2ccccc2)C1=O (stereo unspecified),–
CCN1C(=O)/C(=C/c2cc(OC)c(OCC(=O)O)cc2Br)SC1=Nc1ccc(OC)cc1,–
O=C1Nc2ccccc2C(=O)C1N1CCOCC1 (stereo unspecified),–
COc1ccc(/C=C2/SC(=O)N(CNc3ccc(C)c(C)c3)C2=O)cc1OC,–
COc1cccc(NC(=O)CN(C)C2CCCCC2)c1,–
CC(C)(C)CN1CCCC2(CCN(C(=O)c3cnccn3)C2)C1 (stereo unspecified),–
CCSc1nnc(NC(=O)C(C(F)(F)F)C(F)(F)F)s1,32
O=C1c2ccccc2NC1C=NCCO (stereo unspecified),–
CC1=NC2=NC(=O)/C(=C/c3ccc(Br)cc3)N2C(=O)C1,79.2
CN=C1S/C(=C\c2ccc(-c3ccc(Cl)cc3C(=O)O)o2)C(=O)N1C,–
CCOc1cc(/C=C2/SC(=Nc3ccc4ccccc4c3)NC2=O)cc(Cl)c1OCC(=O)O,99
CCOC(=O)c1ccc(Nc2cc(-c3ccccc3)nc(-c3ccccc3)n2)cc1,–
CCOc1cc(/C=C2\C(=O)NC(=O)N(c3ccc(C45CC6CC(CC(C6)C4)C5)cc3)C2=O)c(Br)cc1O,91

# Source: PubChem (Pan Lab, Icahn School of Medicine at Mount Sinai)
